# Vaccinia Venus = vaccinia inhibition (Venus reporter). Vaccinia virus Venus reporter expression, fluorescence. Potency, µM (highest dose often 36.5 µM), for inactives: at the top dose activity change, negative = inhibition, hits mostly inhibitors. hit rate 0.46% among 330,000. AID 720580; calls by dose curve; tested in A549 cells; further: potency means the concentration at half of the fitted maximal effect; nearly all actives have a fitted effect of over 30% in size
# HCMV inh = human cytomegalovirus inhibition; activity change, negative = inhibition, % at 57.5 µM; HFF cells, HCMV-luciferase reporter, 72 h; stronger effect = lower value; AID 1259415; hit rate 4.5% among 410,000; in the data active means activity change below about -60%; inconclusive means no clear call, values can overlap the other calls; inactive means above about -39%
#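 Steps: HFFs plated, 16 h 37C; compounds added; HCMV-luciferase added to MOI 1 PFU/cell; 72 h 37C; OneGlo reagent, 5 min room temperature; luminescence read, normalized to controls.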
# FMDV inh = antivirals against foot and mouth disease virus. FMDV antiviral cell-based qHTS. Potency, µM (highest dose often 57.9 µM), for inactives: at the top dose activity change, negative = inhibition, hits mostly inhibitors. hit rate 1.2% among 410,000; calls by dose curve; tested in HEK293T cells; further: read-out not given here; potency means the concentration at half of the fitted maximal effect; nearly all actives have a fitted effect of over 45% in size
# HCV inhibitor = inhibitors of hepatitis C virus infection; Huh7.5.1 HCVcc-Cre infection, luciferase reporter, 44 h; Potency, µM (highest dose often 41.8 µM), for the others: at the highest dose activity change, negative = inhibition, usual class: inhibitors; hit rate 3.4% among 340,000; AID 651820; active means well fitted inhibition curve with a large enough effect; inconclusive means small, poorly fitted or top-dose-only effect, or another doubt; inactive means no such curve, though single readings can be large or run the other way; further: potency means the concentration at half of the fitted maximal effect
#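 Antiviral activity was scored by luciferase reporter output from cells infected with HCVcc-Cre (~0.5 moi) in presence of compound, 44 h infection period, cells seeded 1,000/well 4 h prior.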
# Vaccinia mCherry = vaccinia inhibition (mCherry reporter); AID 720579; Vaccinia virus mCherry reporter infection, fluorescence; Potency, µM (doses to about 36.5 µM), for the others: at the top dose activity change, negative = inhibition, hits mostly inhibitors; hit rate 0.63% among 310,000; calls by dose curve; tested in A549 cells; further: potency means the concentration at half of the fitted maximal effect; nearly all actives have a fitted effect of over 35% in size
# An asterisk follows results filed as active; i = inactive; ? = inconclusive; . = no result given; ! = not active in a repeat; [ ] = dose if it differs, or a comment. Compounds with a hit are over-represented: about 7.3% of the library has one in this group of screens. On the % scale 0 is the no-effect control and ±100 the full control effect.
SMILES,Vaccinia Venus,HCMV inh,FMDV inh,HCV inhibitor,Vaccinia mCherry
C=CCn1c2ccccc2c(=O)c2cc(C#Cc3ccccn3)ccc21,-13.1%,?,32.0%,12.6µM*,i
COc1ccc(C(=O)c2c(C(F)(F)F)oc3c2C(=O)c2ccccc2C3=O)cc1,3.98µM*,.,?,1.58µM*,.
COc1ccc(-c2nc(-c3ccc(NC(=O)c4ccncc4)cc3)no2)cc1OC,-13.4%,.,8.91µM*,?,4.1%
O=C(COc1ccccc1C(=O)Nc1ccccc1)Nc1ccc2ccccc2c1,-19.7%,.,.,.,-7.4%
CCCCOc1ccc(C(=O)Nc2ccc3c(c2)CCCN3S(=O)(=O)c2ccc(C)cc2)cc1,-26.8%,?,-24.9%,.,-23.7%
COc1ccc(CCn2c(C)cc(C(=O)CCl)c2C)cc1OC,.,-100.2*,20µM*,?,.
N#CC1=C(N)N2C(=C(C#N)C13CCN(Cc1ccccc1)CC3)Nc1ccccc12,.,-3.1,-2.3%,-5.9%,.
Cc1c(C(=O)Nc2ccc(F)cc2)oc2ccc(S(=O)(=O)N3CCCCCC3)cc12,-29.9%,-30.7,28.2µM*,.,-26.5%
Cc1oc(-c2ccc(Cl)cc2)nc1CS(=O)CC(=O)NC1CCCCC1 (stereo unspecified),.,-28.9,41.6%,19.7%,.
CCOc1ccccc1CNC(=O)c1cnc2sc(N(CC)CC)nn2c1=O,-20.6%,-19.2,-23.9%,.,i
Cc1ccc(C)c(NC(=O)c2nc(S(C)(=O)=O)ncc2N(Cc2ccc(C(C)(C)C)cc2)Cc2ccco2)c1,-4.9%,13.5,-24.3%,.,-12.1%
O=C1N(c2ccccc2)C[C@@H]2C[C@@H](c3cc4ccccc4o3)N3CCC[C@@]123,?,-99.4*,-29.2%,?,0.891µM*
COC(=O)c1cc(S(=O)(=O)C(C)C)c(S(C)=O)s1 (stereo unspecified),?,-66.4*,-17.5%,16.9%,10µM*
Cc1cccc(-c2c3c(=O)n(C)c(=O)n(C)c3c3cnc4ccccc4n23)c1,-3.3%,23.2,-25.7%,.,-11.5%
c1ccc(-c2nc(NCc3cccnc3)c3ccccc3n2)cc1,?,-13.0,0.0%,10µM*,-23.3%
O=C(/C=C/c1ccc(O)c(O)c1)OC1C(O)CC(OC(=O)/C=C/c2ccc(O)c(O)c2)(C(=O)O)CC1O (stereo unspecified),0.0%,15.7,10.0%,15.0%,-7.7%
Nc1ccn([C@@H]2O[C@H](CO)[C@@H](O)[C@H]2O)c(=O)n1,-14.0%,40.1,-13.3%,20.4%,-20.0%
NC(=O)c1ccc(NC(=O)CCc2nc3ccccc3s2)cc1,.,49.9,0.1%,-8.9%,.
O=[N+]([O-])c1ccc(O)c(/C=N/Nc2ncnc3c2cnn3-c2ccccc2)c1,.,-98.9*,27.1%,2.82µM*,.
O=C(O)CCCCCN1C(=O)C2CCCCC2C1=O (stereo unspecified),.,12.7,3.98µM*,-3.7%,.
Cc1cc(C)c2nc(N3CCN(C)CC3)c(C#N)cc2c1,-5.8%,34.4,-4.5%,-3.1%,-10.4%
O=S(=O)(NCC(c1ccco1)S(=O)(=O)c1cccs1)c1ccc(Cl)cc1 (stereo unspecified),-7.9%[7.34 µM],?,19.7%,.,-11.9%[7.34 µM]
COc1cc(OC)c2c(-c3cccc(-c4ccc(OC)c(F)c4)c3)cc(=O)oc2c1,?,-68.2*,-8.3%,?,?
O=C(CSC1=NNC(c2ccccn2)S1)Nc1cccc(Cl)c1 (stereo unspecified),?,-77.9*,12.7%,1.6%,?
Cc1cc(C)c(OCCCCNCc2ccccc2)c(Cl)c1,.,28.2,0.0%,11.2µM*,.
SMILES,Vaccinia Venus,HCMV inh,FMDV inh,HCV inhibitor,Vaccinia mCherry
Cc1[nH]c2ccccc2c1/C=N/NC(=O)c1cc(-c2cccs2)[nH]n1,.,?,-7.2%,11.2µM*,.
COC(=O)c1c(N)n(-c2ccc(NC(C)=O)cc2)c2nc3ccccc3nc12,-12.9%,-66.2*,-28.9%,?,.
O=C(NCCc1csc(-c2cccnc2)n1)c1ccco1,-12.5%,-27.1,-15.2%,11.2%,i
CCCN1CNc2c(c(=O)[nH]c(=S)n2CCc2cc(OC)cc(OC)c2)C1,-19.1%,.,.,.,i
COc1ccc(-c2cc(C(F)(F)F)n3nc(C(=O)O)c(Cl)c3n2)cc1OC,-5.3%,-26.3,-2.5%,.,-7.0%
Cc1nc2c(-c3ccccc3)c(C)[nH]n2c(=O)c1Cc1ccccc1,-23.0%,-37.3,-23.9%,10µM*,?
CC(=O)c1ccc(NC(=O)CSc2nnc(Cn3cnc4ccccc43)o2)cc1,-13.3%,-14.4,6.9%,11.0%,-10.6%
Cc1cc(C)c2oc(C(=O)Nc3c(C)n(C)n(-c4ccccc4)c3=O)cc(=O)c2c1,7.3%,-1.3,-21.8%,.,2.9%
O=C(CCNC(=O)c1ccc(Br)cc1)NC1CCCc2ccccc21 (stereo unspecified),11.0%,-81.2*,-6.1%,-22.4%,?
CCOC(=O)c1c(NC(=O)CCl)sc(CN(C)C)c1-c1ccccc1,-8.7%,-6.2,35.5µM*,?,-13.2%
O=C1/C(=C\c2cccc(O)c2)SC(=S)N1Cc1ccccc1,.,-74.3*,-0.2%,-13.5%,.
COC(=O)[C@H]1[C@H](CO)[C@H]2Cn3c(ccc(Br)c3=O)[C@H]2N1C(=O)c1ccccn1,.,10.7,.,.,.
O=C(Cn1ncc(Cl)c(Cl)c1=O)NC(=O)NC1CCCCC1,?,-94.3*,35.5µM*,0.631µM*,-34.9%
CC(C)c1nc(SCC(=O)N2CC(=O)Nc3ccccc32)c2ccccc2n1,?,-87.2*,15.8µM*,?,?
Cc1ccc(S(=O)(=O)Cc2ccc(C(=O)NCc3cccs3)o2)cc1,-11.9%,43.9,-5.5%,-11.0%,i
Fc1cc(F)c(-c2nc3ccccc3nc2-c2ccccc2)c(F)c1,.,-11.9,.,.,.
O=C(CN1CCNCC1)Nc1ccc(Oc2ccccc2)cc1,.,-10.5,4.1%,7.94µM*,.
COc1ccc(CNC(=O)c2cc3c(-c4ccc(Cl)cc4)nn(C)c3s2)cc1,-9.7%,46.7,-8.1%,.,-11.7%
CCCn1c(/C=N/Nc2nc3ccccc3[nH]2)nc2ccccc21,?,-99.5*,?,?,10µM*
O=C(NCc1ccccc1)C1=CN2CCN(Cc3cccc(Cl)c3)C(=O)N=C2O1,.,-1.5,.,.,.
O=C(C[C@H]1C/C=C\C[C@H](NC(=O)OCC2c3ccccc3-c3ccccc32)C(=O)O[C@H](c2ccccc2)CNC1=O)N[C@H](CO)Cc1ccccc1,12.6µM*,.,0.5%,-5.2%,10µM*
C=C1C(=O)O[C@@H]2C[C@@H](C)[C@@H]3C4OC4C(=O)[C@@]3(C)[C@@H](O)[C@H]12 (stereo partly specified),14.1µM*,-79.3*,?,?,?
CC(=O)N[C@@H](CS)C(=O)O,-12.1%,57.0,-12.4%,10µM*!,i
